Rows were chosen to be rich in hits. Some 12% of all compounds tested hit in one or more screens of this group.
Sm TGR block: S. mansoni TGR enzyme inhibition. purified TGR, DTNB reduction, TNB absorbance 405 nm. Potency, µM (titrated, usually from 114 µM), for the others: at the top dose activity change, negative = inhibition, hits mostly inhibitors. 3% of 360,000 active; further: on the % scale 0 is the no-effect control and ±100 the full control effect; nearly all actives have a fitted effect of over 60% in size
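Kinetic colorimetric format: TGR-catalysed, NADPH-driven DTNB reduction monitored via TNB absorbance. Enzyme dispensed at 20 nM; compound exposure 15 min at room temperature before reaction start.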
AmpC no deterg: AmpC beta-lactamase inhibition without detergent. AmpC nitrocefin hydrolysis, absorbance 480 nm, 0.0001% Triton. Potency, µM (highest dose often 57.1 µM), inactives show at the highest dose activity change, negative = inhibition, usual class: inhibitors. 0.52% of 330,000 active. AID 485341;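 further: plate controls were no compound for no effect and no enzyme for full effect; nearly all actives have a fitted effect of over 20% in size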
Target sequence (P00811 whole entry, looked up): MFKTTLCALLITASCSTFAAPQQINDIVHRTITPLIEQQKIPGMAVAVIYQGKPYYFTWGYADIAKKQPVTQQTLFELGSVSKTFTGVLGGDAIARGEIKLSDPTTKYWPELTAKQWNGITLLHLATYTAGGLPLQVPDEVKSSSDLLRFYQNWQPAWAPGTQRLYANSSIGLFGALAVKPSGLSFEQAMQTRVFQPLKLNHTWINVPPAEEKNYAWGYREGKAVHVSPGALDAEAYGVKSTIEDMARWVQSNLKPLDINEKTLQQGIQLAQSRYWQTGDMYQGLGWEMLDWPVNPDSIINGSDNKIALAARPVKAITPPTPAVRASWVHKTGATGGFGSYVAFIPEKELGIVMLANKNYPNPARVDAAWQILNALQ
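20 mM phosphate pH 7.0 + 0.01% (detergent screen) or 0.0001% Triton X-100; 5.3 nM AmpC reagent; cpd preinc 15 min RT; nitrocefin (800 uM stock) to start; A480 q20 s × 4 min; Activity was normalised to no-enzyme and no-compound control wells.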
Pf growth 48h: inhibits P. falciparum growth in the first generation, 48 h | 5.9% of 310,000 active | AID 504832 | P. falciparum luciferase growth in erythrocytes, 48 h | Potency, µM (highest dose often 28.7 µM), for inactives: at the highest dose activity change, negative = inhibition, actives largely listed as inhibitors; further: on the % scale 0 is the no-effect control and ±100 the full control effect
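Growth was read as firefly luciferase luminescence after a 48 h, 37 C, 5% CO2 exposure of compounds to reporter-bearing P. falciparum cultures (0.1% parasitemia, 2% hematocrit final) in Albumax-supplemented RPMI 1640.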
Pf growth 96h: P. falciparum growth inhibition at 96 hours. P. falciparum luciferase reporter growth, 96 h. Potency, µM (titrated, usually from 28.7 µM), for inactives: at the highest dose activity change, negative = inhibition, hits mostly inhibitors. 6.9% of 320,000 active; further: on the % scale 0 is the no-effect control and ±100 the full control effect
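Two-generation exposure (96 h) targets delayed-death phenotype. Reporter parasites carrying integrated firefly luciferase, in red cells at 2% hematocrit and 0.05% parasitemia final, kept at 37 C, 5% CO2; luminescence loss indicates inhibition.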
AmpC detergent: AmpC beta-lactamase inhibition with detergent present. P00811. AmpC hydrolysis of nitrocefin, absorbance 480 nm, 0.01% Triton. Potency, µM (series often up to 114 µM), inactives show top-dose activity change, negative = inhibition, usual class: inhibitors. 0.041% of 370,000 active. AID 485294;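 further: 0% = no-compound wells and -100% = no-enzyme wells; nearly all actives have a fitted effect of over 25% in size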
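AmpC (5.3 nM in the dispensed reagent) in 20 mM phosphate pH 7.0 with 0.01% (detergent screen) or 0.0001% Triton X-100 was preincubated with compounds for 15 min at room temperature. Nitrocefin was then added from an 800 uM solution, and hydrolysis was followed at 480 nm.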
SARS PLP yeast: blocks SARS-CoV papain-like protease in a yeast assay | S. cerevisiae expressing SARS-CoV PLpro, growth rescue | Potency, µM (series often up to 32.9 µM), without a hit: at the highest dose activity, positive = growth rescue, usual class: activators | 0.19% of 330,000 active; calls by dose curve; further: 0% is about no effect; nearly all actives have a fitted effect of over 55% in size
An asterisk follows results filed as active; ? = inconclusive; . = no result given; [ ] = remark or other dose. Unless noted, the call rests on the fitted dose curve; in most records, active means well fitted curve in the direction sought with a large enough effect; inconclusive means small, poorly fitted or top-dose-only effect, or another doubt; inactive means no such curve, though single readings can be large; an effect the other way counts as inactive or inconclusive. Potency means the concentration at half of the fitted maximal effect.

SMILES	Sm TGR block	AmpC no deterg	Pf growth 48h	Pf growth 96h	AmpC detergent	SARS PLP yeast
COc1ccc(NC(=O)c2nc(-c3ccc(C)cc3)n3c2CCCCC3)cc1	-11%	.	.	.	28%	.
CCc1ccc(CCC(=O)Nc2ccc(Cl)cc2)o1	5%	-51%	20%	129%	-12%	-13%
CSCC[C@H](NC(=O)c1cc([N+](=O)[O-])ccc1Cl)c1nc2ccccc2[nH]1	-25%	-18%	12µM*	15µM*	?	15%
CCCC(=O)NC(=S)Nc1ccccc1N1CCOCC1	-29%	-40%	-24%	10µM*	-1%	3%
Clc1ccccc1-c1nc2ccccc2c2nc3ccccc3n12	-4%	18%	-56%	-5%	8%	-7%
CC(C)(C)c1ccc(OCc2cc(=O)n3c4c(sc3n2)CCCC4)cc1	-8%	.	.	.	-5%	.
CCCn1c(SCC(=O)N2CCCc3ccccc32)nc2c1c(=O)n(C)c(=O)n2C	-16%	16%	?	?	35µM*	17%
COc1ccc(CCN(C)C(=O)c2cc(-c3ccccc3)nc3ccc(C)cc23)cc1OC	-15%	-30%	-28%	-99%	1%	-5%
COc1cccc(-n2nc(C(=O)Nc3ccc4c(c3)OCO4)c3ccccc3c2=O)c1	2%	19%	?	?	1%	-3%
CCOC(=O)c1scc(-c2ccccc2)c1S(=O)(=O)N1CCN(c2ccccc2OC)CC1	-1%	.	.	.	15%	.
CN(C)c1oc(-c2ccccc2[N+](=O)[O-])nc1C#N	35µM*	-8%	-7%	3%	9%	-2%
COc1cc(-c2nn3c(Cc4ccccc4)nnc3s2)cc(OC)c1OC	-9%	28%	10µM*	43%	-11%	4%
CCOC(=O)c1cc([N+](=O)[O-])c([N+](=O)[O-])cc1NC(C)=O	0.5µM*	-24%	0%	-14%	-3%	-135%
CCN(CC)C(=O)c1sc2c(c1C)c(=O)n(-c1ccc(Cl)c(Cl)c1)c(=O)n2CC(=O)Nc1cccc(OC)c1	-1%	.	.	.	-1%	.
O=C(CSCc1c(F)cccc1Cl)NCCSCc1ccco1	.	-7%	6%	-15%	4%	0%
N#Cc1ccccc1NC(=O)CSC1=Nc2ccccc2C2CC=NN12 (configuration not stated)	-4%	-28%	-21%	5%	1%	-2%
COc1ccccc1C(=O)NC(=O)OCCn1c(C)cnc1[N+](=O)[O-]	2%	-12%	-11%	9.3µM*	-1%	-1%
CCn1c2ccccc2c2cc(CN3CCN(C(=O)c4ccco4)CC3)ccc21	1%	138%	?	8.3µM*	-1%	4%
COc1ccc(CN2C(=O)NC(=O)/C(=C/c3ccc([N+](=O)[O-])s3)C2=O)cc1	1.1µM*	?	56%	17%	-7%	-4%
COc1ccc(CCNC(=O)c2ccc(SC)cc2OC)cc1	0%	-17%	?	2.6µM*	1%	-2%
O=C(Nc1cccc(-c2ccc(N3CCOCC3)nn2)c1)c1ccc([N+](=O)[O-])cc1	0%	32µM*	?	9.3µM*	-7%	-2%
COC(=O)c1cccc(Nc2c3c(nc4ccccc24)CCC3)c1	8%	-20%	12µM*	-5%	-1%	-3%
O=C(c1ccc2c(c1)OCO2)N1CCC2(CC1)Oc1ccc(F)cc1C(=O)C21CC(c2cccnc2)=NO1 (configuration not stated)	10%	170%	?	?	3%	6%
C=CCOc1ccc(/C(O)=C2\C(=O)C(=O)N(CCN(C)C)C2c2cccs2)cc1 (configuration not stated)	?	-17%	19%	26%	3%	-7%
CN(C)c1ccc(/C=N\Nc2nc(-c3ccccc3)cc(=O)[nH]2)cc1	-5%	-22%	2.3µM*	2.3µM*	-12%	1%
SMILES	Sm TGR block	AmpC no deterg	Pf growth 48h	Pf growth 96h	AmpC detergent	SARS PLP yeast
O=C1CC(c2ccc3c(c2)OCCO3)Oc2ccc([N+](=O)[O-])cc21 (configuration not stated)	89µM*	-23%	111%	448%	-1%	0%
Cc1c(NC(=O)Nc2cccc(C#N)c2)c(=O)n(-c2ccccc2)n1C	-4%	-3%	12%	3.7µM*	-7%	-1%
c1ccc(-c2ccccc2OCCCCN2CCCCC2)cc1	5%	29%	10µM*	18%	-15%	-4%
Fc1cccc(/C=N/Nc2nncc3ccccc23)c1	?	-9%	.	261%	-15%	-7%
O=C(CCCCCC(=O)N(CCO)CCO)N(CCO)CCO	-2%	-10%	13µM*	.	-7%	-1%
C/C(=N\NC(=O)C(C)Oc1ccc([N+](=O)[O-])cc1)c1ccccn1 (configuration not stated)	6%	-9%	?	2.1µM*	2%	-2%
CCN(CC)C(=O)C(=O)c1cn(CCOc2ccccc2)c2ccccc12	25%	106%	?	34%[5.75 µM]	0%	1%
CCOC(=O)c1ccc(CN(Cc2ccc(C)cc2)S(=O)(=O)c2cccc([N+](=O)[O-])c2)cc1	-8%	-21%	-15%	?	-11%	2%
CC(C)CNC(=O)/C=C/C=C/c1ccc2c(c1)OCO2	.	-20%	.	.	.	-12%
COCc1cc(=O)[nH]c(Nc2nc3ccc(C)cc3o2)n1	-18%	6%	2.9µM*	?	-12%	-5%
Cc1cccc(-n2ncc(C(=O)NC3CCCC3)c2C2CCN(C(=O)OC(C)(C)C)CC2)c1	-17%	22%	1.5µM*	?	?	1%
Cc1cc(NC(=O)CN2C(=O)NC3(CCCCC3C)C2=O)no1 (configuration not stated)	2%	-11%	6%	?	-5%	10%
Cc1cccc(Nc2nc(N)nc(CN3CCN(c4ccc(F)cc4)CC3)n2)c1	2%	24%	?	10µM*	-10%	1%

Screens as filed in PubChem.
